Experimental data taken from paper PMC7862700, “An all-to-all approach to the identification of sequence-specific readers for epigenetic DNA modifications on cytosine”.

Legend:
Experiment in all cases: DAPPL (digital affinity profiling via proximity ligation, sequencing); 10 mM Tris-HCl pH 7.5, 50 mM NaCl, 1 mM DTT, 4% glycerol, room temperature, 30 min; GST-TFs on glutathione beads, 16-mer random dsDNA library, 0.1% formaldehyde crosslink after washing; high values mean tight binding
FLI1 = target: T1, FLI1 (Homo sapiens, UniProt Q01543 1-452); details: protein: recombinant; tags: N-terminal GST; dsDNA, one strand shown
T1 sequence: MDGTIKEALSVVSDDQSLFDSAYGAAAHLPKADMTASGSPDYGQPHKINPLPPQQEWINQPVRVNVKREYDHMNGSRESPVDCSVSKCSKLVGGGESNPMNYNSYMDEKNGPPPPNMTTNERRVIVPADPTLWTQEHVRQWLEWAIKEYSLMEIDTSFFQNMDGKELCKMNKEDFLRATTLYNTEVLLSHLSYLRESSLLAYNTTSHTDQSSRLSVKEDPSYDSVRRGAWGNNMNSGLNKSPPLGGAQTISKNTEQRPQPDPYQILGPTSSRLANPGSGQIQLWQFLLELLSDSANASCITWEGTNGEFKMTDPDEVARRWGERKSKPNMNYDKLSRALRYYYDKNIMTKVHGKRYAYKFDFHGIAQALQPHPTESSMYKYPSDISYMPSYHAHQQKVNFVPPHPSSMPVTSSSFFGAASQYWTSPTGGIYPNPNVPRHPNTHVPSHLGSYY
Method in brief: (§1)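 GST fusions of human transcription factors were expressed in yeast and captured with glutathione beads. Once given DNA barcodes and pooled alongside a tag-only sample, they were incubated for 30 min at room temperature with 200 nmole of a random double-stranded 16-mer DNA library in Tris/NaCl/DTT/glycerol buffer, then washed, crosslinked (0.1% formaldehyde), proximity-ligated, PCR-amplified and sequenced on an Illumina NextSeq500. The binding signal of each hexamer is its read frequency for a factor divided by its frequency for the tag-only sample.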

ELK1 = target: T2, ELK1 (Homo sapiens, UniProt P19419 1-428); details: protein: recombinant; tags: N-terminal GST; dsDNA, one strand shown
T2 sequence: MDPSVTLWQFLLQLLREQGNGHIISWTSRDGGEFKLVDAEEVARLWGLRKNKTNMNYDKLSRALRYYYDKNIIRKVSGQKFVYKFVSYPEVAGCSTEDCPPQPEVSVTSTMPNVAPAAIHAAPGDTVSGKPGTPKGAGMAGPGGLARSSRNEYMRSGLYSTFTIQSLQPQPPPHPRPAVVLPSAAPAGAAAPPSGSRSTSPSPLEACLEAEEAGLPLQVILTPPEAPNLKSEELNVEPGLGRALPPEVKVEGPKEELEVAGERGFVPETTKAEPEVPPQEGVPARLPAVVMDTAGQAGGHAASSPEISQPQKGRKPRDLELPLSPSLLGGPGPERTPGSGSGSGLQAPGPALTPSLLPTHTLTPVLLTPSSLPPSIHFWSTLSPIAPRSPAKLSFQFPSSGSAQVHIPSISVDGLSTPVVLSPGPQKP
Method in brief: as §1

GABPA = target: T3, GABPA (Homo sapiens, UniProt Q06546 1-454); details: protein: recombinant; tags: N-terminal GST; dsDNA, one strand shown
T3 sequence: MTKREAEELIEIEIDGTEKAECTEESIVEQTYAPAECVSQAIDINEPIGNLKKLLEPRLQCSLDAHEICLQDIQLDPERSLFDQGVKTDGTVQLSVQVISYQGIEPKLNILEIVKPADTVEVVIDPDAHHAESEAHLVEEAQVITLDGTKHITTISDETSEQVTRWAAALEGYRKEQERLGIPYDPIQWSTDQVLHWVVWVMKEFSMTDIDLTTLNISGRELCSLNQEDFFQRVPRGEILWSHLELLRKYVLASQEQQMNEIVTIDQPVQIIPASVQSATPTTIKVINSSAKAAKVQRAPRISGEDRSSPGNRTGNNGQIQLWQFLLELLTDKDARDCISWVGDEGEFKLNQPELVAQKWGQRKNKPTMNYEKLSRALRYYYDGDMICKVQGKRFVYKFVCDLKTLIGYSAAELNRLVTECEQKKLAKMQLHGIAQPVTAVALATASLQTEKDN
Method in brief: as §1

ERG = target: T4, ERG (Homo sapiens, UniProt P11308 1-479); details: protein: recombinant; tags: N-terminal GST; dsDNA, one strand shown
T4 sequence: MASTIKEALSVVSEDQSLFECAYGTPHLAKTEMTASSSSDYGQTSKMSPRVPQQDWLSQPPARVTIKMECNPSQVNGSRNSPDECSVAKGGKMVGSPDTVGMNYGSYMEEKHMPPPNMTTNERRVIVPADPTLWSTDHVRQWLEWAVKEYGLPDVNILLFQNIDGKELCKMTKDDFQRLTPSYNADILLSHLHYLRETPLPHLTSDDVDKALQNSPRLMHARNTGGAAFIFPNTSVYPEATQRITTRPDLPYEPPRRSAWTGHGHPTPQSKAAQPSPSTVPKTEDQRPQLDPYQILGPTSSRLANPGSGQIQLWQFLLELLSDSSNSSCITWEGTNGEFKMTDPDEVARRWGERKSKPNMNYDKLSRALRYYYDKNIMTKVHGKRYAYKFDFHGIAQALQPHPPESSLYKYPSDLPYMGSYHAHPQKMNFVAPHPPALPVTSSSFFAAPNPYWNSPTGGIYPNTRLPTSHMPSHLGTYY
Method in brief: as §1

ELF1 = ELF1 (Homo sapiens, UniProt P32519 1-619); details: protein: recombinant; tags: N-terminal GST; dsDNA, one strand shown
Method in brief: as §1

EHF = target: T5, EHF (Homo sapiens, UniProt Q9NZC4 1-300); details: protein: recombinant; tags: N-terminal GST; dsDNA, one strand shown
T5 sequence: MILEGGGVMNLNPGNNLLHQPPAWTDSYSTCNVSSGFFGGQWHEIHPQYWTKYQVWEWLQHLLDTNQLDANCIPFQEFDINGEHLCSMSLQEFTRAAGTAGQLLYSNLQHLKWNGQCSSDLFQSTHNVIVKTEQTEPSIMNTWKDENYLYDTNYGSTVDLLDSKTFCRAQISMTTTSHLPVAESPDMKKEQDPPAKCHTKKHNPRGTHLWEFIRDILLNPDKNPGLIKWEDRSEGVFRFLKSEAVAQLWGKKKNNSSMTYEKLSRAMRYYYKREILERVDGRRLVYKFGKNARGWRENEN
Method in brief: as §1

SPI1 = SPI1 (Homo sapiens, UniProt P17947 1-270); details: protein: recombinant; tags: N-terminal GST; dsDNA, one strand shown
Method in brief: as §1

SPIB = SPIB (Homo sapiens, UniProt Q01892 1-262); details: protein: recombinant; tags: N-terminal GST; dsDNA, one strand shown
Method in brief: as §1

ELK3 = target: T6, ELK3 (Homo sapiens, UniProt P41970 1-407); details: protein: recombinant; tags: N-terminal GST; dsDNA, one strand shown
T6 sequence: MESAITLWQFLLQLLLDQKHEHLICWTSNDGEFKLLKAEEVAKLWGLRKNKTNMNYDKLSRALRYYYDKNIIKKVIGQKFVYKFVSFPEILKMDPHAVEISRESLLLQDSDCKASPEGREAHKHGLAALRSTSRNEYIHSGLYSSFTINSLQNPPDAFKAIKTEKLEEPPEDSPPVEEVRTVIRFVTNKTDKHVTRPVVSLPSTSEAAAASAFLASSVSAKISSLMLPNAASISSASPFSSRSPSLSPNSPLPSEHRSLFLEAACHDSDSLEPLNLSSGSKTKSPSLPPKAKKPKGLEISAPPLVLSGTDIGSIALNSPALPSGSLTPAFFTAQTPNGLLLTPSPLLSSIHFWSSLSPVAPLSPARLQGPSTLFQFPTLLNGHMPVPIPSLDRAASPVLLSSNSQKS
Method in brief: as §1

FEV = target: T7, FEV (Homo sapiens, UniProt Q99581 1-238); details: protein: recombinant; tags: N-terminal GST; dsDNA, one strand shown
T7 sequence: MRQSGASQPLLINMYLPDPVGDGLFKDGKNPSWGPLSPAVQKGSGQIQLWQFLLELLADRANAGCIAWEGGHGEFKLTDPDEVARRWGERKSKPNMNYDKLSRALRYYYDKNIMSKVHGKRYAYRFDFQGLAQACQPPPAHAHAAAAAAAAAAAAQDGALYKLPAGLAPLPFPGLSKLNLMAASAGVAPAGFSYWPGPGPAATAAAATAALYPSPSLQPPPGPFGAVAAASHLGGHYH
Method in brief: as §1

ETV5 = ETV5 (Homo sapiens, UniProt P41161 1-510); details: protein: recombinant; tags: N-terminal GST; dsDNA, one strand shown
Method in brief: as §1

HSF1 = HSF1 (Homo sapiens, UniProt Q00613 1-529); details: protein: recombinant; tags: N-terminal GST; chain copies: 3; dsDNA, one strand shown
Method in brief: as §1

SPIC = target: T8, SPIC (Homo sapiens, UniProt Q8N5J4 1-248); details: protein: recombinant; tags: N-terminal GST; dsDNA, one strand shown
T8 sequence: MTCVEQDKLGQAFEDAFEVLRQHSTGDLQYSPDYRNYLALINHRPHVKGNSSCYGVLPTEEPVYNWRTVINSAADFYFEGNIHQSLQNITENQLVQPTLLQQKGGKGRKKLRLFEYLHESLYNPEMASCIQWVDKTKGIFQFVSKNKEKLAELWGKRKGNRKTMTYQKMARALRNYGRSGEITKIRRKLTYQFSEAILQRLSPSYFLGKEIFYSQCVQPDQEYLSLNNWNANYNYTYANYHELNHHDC
Method in brief: as §1

ELF4 = ELF4 (Homo sapiens, UniProt Q99607 1-663); details: protein: recombinant; tags: N-terminal GST; dsDNA, one strand shown
Method in brief: as §1

ELK4 = target: T9, ELK4 (Homo sapiens, UniProt P28324-2 1-405); details: protein: recombinant; tags: N-terminal GST; dsDNA, one strand shown
T9 sequence: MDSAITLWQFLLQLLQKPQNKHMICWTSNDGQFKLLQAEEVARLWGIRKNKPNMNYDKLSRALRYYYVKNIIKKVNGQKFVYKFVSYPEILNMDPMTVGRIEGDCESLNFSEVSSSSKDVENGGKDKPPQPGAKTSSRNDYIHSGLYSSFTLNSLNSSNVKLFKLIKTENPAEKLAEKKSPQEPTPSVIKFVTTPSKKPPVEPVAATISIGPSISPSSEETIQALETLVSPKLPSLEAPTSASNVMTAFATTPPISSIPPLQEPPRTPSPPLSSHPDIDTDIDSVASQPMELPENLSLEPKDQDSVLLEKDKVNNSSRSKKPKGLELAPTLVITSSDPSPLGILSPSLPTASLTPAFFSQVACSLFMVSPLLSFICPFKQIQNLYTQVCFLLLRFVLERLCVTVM
Method in brief: as §1

ETV2 = target: T10, ETV2 (Homo sapiens, UniProt O00321 1-342); details: protein: recombinant; tags: N-terminal GST; dsDNA, one strand shown
T10 sequence: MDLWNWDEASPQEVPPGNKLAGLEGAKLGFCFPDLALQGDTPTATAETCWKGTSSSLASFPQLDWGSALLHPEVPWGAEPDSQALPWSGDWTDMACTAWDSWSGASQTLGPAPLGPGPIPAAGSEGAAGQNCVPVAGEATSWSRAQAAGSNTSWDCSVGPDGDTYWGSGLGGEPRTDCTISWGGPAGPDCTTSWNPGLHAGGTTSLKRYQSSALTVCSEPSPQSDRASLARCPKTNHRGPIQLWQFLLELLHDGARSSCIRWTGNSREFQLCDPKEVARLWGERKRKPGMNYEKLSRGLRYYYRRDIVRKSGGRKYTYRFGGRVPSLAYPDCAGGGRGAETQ
Method in brief: as §1

ELF3 = target: T11, ELF3 (Homo sapiens, UniProt P78545 1-371); details: protein: recombinant; tags: N-terminal GST; dsDNA, one strand shown
T11 sequence: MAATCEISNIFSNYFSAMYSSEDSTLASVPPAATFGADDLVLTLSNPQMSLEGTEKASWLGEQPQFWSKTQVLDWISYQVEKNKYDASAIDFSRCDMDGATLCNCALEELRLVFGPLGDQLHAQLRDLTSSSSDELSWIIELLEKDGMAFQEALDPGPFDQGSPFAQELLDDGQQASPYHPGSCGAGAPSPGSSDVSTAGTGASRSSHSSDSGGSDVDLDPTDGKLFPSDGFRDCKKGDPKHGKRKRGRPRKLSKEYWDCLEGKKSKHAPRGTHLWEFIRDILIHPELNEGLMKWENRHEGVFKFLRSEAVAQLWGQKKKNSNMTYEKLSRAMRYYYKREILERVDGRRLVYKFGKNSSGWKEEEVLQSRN
Method in brief: as §1

CRX = CRX (Homo sapiens, UniProt O43186 1-299); details: protein: recombinant; tags: N-terminal GST; dsDNA, one strand shown
Method in brief: as §1

ETV1 = ETV1 (Homo sapiens, UniProt P50549 1-477); details: protein: recombinant; tags: N-terminal GST; dsDNA, one strand shown
Method in brief: as §1

Chain of ELF1 (P32519 whole entry): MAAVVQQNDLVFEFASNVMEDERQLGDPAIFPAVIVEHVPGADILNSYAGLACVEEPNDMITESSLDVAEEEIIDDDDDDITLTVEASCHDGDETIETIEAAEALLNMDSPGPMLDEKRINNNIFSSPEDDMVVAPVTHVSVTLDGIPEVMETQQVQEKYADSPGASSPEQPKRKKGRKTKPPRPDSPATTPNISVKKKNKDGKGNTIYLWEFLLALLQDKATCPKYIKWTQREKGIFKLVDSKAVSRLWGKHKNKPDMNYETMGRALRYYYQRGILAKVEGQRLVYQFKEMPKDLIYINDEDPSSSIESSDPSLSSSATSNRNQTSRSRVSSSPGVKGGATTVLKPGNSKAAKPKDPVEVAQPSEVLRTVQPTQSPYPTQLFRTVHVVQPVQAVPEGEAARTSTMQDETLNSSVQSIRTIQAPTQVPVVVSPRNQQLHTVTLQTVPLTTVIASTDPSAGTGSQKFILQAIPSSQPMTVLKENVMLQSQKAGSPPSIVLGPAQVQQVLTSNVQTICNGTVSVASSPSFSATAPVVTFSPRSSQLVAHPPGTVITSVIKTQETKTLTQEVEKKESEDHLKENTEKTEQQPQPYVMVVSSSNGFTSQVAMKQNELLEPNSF
Chain of SPIB (Q01892 whole entry): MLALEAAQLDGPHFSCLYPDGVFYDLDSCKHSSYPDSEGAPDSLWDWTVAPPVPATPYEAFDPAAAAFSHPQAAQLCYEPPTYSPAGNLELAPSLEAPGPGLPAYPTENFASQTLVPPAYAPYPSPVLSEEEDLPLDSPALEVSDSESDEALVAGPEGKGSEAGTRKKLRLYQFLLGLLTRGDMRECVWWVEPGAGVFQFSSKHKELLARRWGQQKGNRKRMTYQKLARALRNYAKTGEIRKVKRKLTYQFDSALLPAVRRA
Chain of ELF4 (Q99607 whole entry): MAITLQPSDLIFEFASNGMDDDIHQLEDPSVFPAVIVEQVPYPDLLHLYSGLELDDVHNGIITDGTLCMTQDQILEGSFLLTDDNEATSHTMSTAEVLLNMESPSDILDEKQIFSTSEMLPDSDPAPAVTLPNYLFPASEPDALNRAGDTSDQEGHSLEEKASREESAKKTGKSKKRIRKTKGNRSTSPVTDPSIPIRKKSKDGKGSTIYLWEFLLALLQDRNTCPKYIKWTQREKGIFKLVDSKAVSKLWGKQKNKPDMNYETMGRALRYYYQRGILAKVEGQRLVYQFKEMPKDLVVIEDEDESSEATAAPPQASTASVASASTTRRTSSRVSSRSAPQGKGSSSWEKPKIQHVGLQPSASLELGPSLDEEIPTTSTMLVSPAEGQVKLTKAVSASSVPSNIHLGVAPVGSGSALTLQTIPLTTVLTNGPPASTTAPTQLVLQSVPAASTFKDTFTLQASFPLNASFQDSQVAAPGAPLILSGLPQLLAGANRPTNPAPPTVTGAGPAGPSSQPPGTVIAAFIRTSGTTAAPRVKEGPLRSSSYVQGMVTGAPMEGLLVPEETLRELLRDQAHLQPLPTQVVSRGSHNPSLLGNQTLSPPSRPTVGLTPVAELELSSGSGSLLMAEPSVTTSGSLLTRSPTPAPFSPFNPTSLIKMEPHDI
Chain of HSF1 (Q00613 whole entry): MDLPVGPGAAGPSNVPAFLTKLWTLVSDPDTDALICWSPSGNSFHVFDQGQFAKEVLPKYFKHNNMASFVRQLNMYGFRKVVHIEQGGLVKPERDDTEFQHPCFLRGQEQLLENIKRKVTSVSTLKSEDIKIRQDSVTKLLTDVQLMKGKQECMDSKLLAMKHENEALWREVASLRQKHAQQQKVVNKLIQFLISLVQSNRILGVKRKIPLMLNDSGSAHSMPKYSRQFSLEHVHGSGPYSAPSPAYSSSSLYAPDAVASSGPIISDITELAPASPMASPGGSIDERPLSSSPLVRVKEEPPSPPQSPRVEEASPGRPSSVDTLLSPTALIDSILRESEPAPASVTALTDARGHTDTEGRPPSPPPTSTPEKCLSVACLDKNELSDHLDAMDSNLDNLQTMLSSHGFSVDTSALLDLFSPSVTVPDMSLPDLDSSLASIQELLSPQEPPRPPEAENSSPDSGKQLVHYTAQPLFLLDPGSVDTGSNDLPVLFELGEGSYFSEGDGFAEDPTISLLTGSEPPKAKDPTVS
Chain of ETV5 (P41161 whole entry): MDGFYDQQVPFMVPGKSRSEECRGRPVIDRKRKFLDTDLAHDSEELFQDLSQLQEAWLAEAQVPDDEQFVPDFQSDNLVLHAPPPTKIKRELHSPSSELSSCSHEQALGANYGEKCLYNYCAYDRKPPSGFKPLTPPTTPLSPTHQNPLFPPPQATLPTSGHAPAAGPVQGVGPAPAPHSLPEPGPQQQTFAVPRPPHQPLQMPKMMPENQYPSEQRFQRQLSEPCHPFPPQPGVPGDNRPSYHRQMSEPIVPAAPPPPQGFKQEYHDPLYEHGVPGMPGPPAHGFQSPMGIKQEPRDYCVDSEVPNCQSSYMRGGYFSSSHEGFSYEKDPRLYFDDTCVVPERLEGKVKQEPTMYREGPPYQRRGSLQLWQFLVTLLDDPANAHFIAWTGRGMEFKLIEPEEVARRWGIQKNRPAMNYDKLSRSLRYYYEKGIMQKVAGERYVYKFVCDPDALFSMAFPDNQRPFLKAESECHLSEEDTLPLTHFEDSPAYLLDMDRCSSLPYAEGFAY
Chain of ETV1 (P50549 whole entry): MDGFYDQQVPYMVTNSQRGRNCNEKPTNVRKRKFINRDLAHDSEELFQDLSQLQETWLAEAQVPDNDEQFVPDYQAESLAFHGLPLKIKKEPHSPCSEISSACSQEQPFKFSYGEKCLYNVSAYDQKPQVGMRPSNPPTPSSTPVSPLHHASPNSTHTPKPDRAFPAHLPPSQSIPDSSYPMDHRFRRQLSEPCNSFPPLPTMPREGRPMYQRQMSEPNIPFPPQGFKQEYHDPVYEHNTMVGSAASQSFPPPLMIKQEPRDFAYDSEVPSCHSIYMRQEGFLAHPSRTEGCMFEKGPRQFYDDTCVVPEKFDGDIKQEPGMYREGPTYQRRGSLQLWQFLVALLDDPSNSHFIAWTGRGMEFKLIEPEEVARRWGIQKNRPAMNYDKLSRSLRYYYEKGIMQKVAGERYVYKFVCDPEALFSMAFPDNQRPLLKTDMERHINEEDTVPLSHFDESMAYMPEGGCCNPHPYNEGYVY
Chain of CRX (O43186 whole entry): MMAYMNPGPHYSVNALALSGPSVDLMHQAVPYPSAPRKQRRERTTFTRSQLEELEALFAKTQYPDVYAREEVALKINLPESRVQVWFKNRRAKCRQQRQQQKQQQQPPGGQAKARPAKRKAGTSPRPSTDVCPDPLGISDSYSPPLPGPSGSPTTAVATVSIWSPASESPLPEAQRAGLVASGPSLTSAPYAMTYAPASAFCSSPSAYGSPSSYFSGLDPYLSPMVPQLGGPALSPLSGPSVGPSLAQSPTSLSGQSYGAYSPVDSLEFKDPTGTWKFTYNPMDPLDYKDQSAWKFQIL

Sequence: ATACCC
- binding signal (FLI1): 1.18 fold enrichment (6-mer frequency, TF over GST control)
- binding signal (ELK1): 1.17 fold enrichment (6-mer frequency, TF over GST control)
- binding signal (GABPA): 1.19 fold enrichment (6-mer frequency, TF over GST control)
- binding signal (ERG): 1.19 fold enrichment (6-mer frequency, TF over GST control)
- binding signal (ELF1): 1.2 fold enrichment (6-mer frequency, TF over GST control)
- binding signal (EHF): 1.21 fold enrichment (6-mer frequency, TF over GST control)
- binding signal (SPI1): 1.13 fold enrichment (6-mer frequency, TF over GST control)
- binding signal (SPIB): 1.14 fold enrichment (6-mer frequency, TF over GST control)
- binding signal (ELK3): 1.13 fold enrichment (6-mer frequency, TF over GST control)
- binding signal (FEV): 1.17 fold enrichment (6-mer frequency, TF over GST control)
- binding signal (ETV5): 1.16 fold enrichment (6-mer frequency, TF over GST control)
- binding signal (HSF1): 1 fold enrichment (6-mer frequency, TF over GST control)
- binding signal (SPIC): 1.2 fold enrichment (6-mer frequency, TF over GST control)
- binding signal (ELF4): 1.13 fold enrichment (6-mer frequency, TF over GST control)
- binding signal (ELK4): 1.16 fold enrichment (6-mer frequency, TF over GST control)
- binding signal (ETV2): 1.24 fold enrichment (6-mer frequency, TF over GST control)
- binding signal (ELF3): 1.16 fold enrichment (6-mer frequency, TF over GST control)
- binding signal (CRX): 1.2 fold enrichment (6-mer frequency, TF over GST control)
- binding signal (ETV1): 1.23 fold enrichment (6-mer frequency, TF over GST control)
